PubChem BioAssay (NCI)
The panel holds about 83,000 compounds, 20% with a hit somewhere; the sample as a whole holds those more often.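 Percent growth is the endpoint: 0 to 100 indicates growth inhibition (40 means 60% inhibition), 0 means no net growth, and negative values indicate cell death.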 Values without a mark were called inactive. Calls of active or inactive are those of the source. The calls were made as follows: active = growth percent below 10; inactive = the rest.

Tested on: UACC-257 melanoma
Assay: NCI-60 one-dose screen, 48 h (100 = growth as untreated, 0 = no growth, -100 = all killed)
Conditions: 10 µM unless noted

| Structure (SMILES) | growth |
| --- | --- |
| O=C1C(OCCOc2ccccc2)=C(OCCOc2ccccc2)C(=O)c2ccccc21 | 14.8% |
| COc1ccc(-c2nc3sc(C)nn3c2-c2nc3cc(C)c(C)cc3[nH]2)cc1 | 100% |
| Cc1ccc2nc(NC(=O)CSC(=S)N3CCN(C)CC3)sc2c1 | 89.8% |
| COc1ccc(C2SC(C)C(=O)N2CCc2cccs2)cc1OC (centres undefined) | 75.7% |
| Cc1cc(=O)[nH]n1-c1cc(Cl)ccc1N | 89.8% |
| c1ccc2cc(Cn3c(-c4ccc5ccccc5c4)[n+](Cc4ccc5ccccc5c4)c4ccccc43)ccc2c1 | -38.5% (active) |

Tested on: M14 melanoma
Assay: as above
Conditions: 10 µM unless noted

| Structure (SMILES) | growth |
| --- | --- |
| Clc1cccc(Cl)c1Nc1ccc2nnc(-c3ccncc3)n2n1 | 99.1% |
| CC(C)(C)[Si](C)(C)OC1[C@@H](CNC(=O)NC(=O)CCl)O[C@@H](n2cnc3c(N)ncnc32)[C@H]1O[Si](C)(C)C(C)(C)C (some centres undefined) | 23.3% |
| CC(=O)Nc1ccc(Sc2ccc([N+](=O)[O-])o2)cc1 | 12.3% |
| CC(C)(C)[Si](C)(C)OC1[C@@H](COC(=O)NC(=O)CCl)O[C@@H](n2cnc3c(N)ncnc32)[C@H]1O[Si](C)(C)C(C)(C)C (some centres undefined) | 18.4% |
| COc1ncnc2c1ncn2C/C(Br)=C(\Br)CCl | -24.6% (active) |
| O=C1c2ccccc2C(=O)c2c(Nc3ccc(CCO)cc3)ccc(O)c21 | 80.3% |
| COc1ccccc1CNCCCCCCCCCCCCN1C(=O)c2ccc3c4c(ccc(c24)C1=O)C(=O)N(CCCCCCCCCCCCNCc1ccccc1OC)C3=O | 80.2% |
| CC(=O)c1cc(C)c(OC(=O)c2ccccc2)c(C)c1 | 105% |
| COC(=O)/C=C1/CCC2C3CCC4=CC(=O)C(Br)CC4(C)C3C(=O)CC12C (centres undefined) | 59.9% |
| O=c1[nH]c(-c2ccccn2)nc2sc3c(c12)CCCCCC3 | 46.1% |
| CC(C)OC1=C(Cl)C(=O)c2ccccc2C1=O | 97.8% |
| CCCCCn1c(=N)n(CC(O)COc2cccc(C)c2)c2ccccc21 (centres undefined) | 15.9% |
| CC1SC(c2cccc(Oc3ccccc3)c2)N(CCc2cccs2)C1=O (centres undefined) | -74% (active) |
| CC(C)(C)[Si](C)(C)OC1[C@@H](COC(N)=O)O[C@@H](n2cnc3c(N)ncnc32)[C@H]1O[Si](C)(C)C(C)(C)C (some centres undefined) | 98.8% |
| COc1ccc(-c2csc3c2-n2cccc2C3=O)cc1O | -18.5% (active) |
| O=c1[nH]c(-c2ccncc2)nc2sc3c(c12)CCCCCC3 | 85.3% |
| COc1ccc(-n2c(SCc3cc(OC)c(OC)c(OC)c3)nc3ccc(C)cc3c2=O)c(OC)c1 | 11.2% |

| Structure (SMILES) | growth |
| --- | --- |
| O=C1NC(=O)C(CSc2ccccc2)(c2ccccc2)N1 (centres undefined) | 105% |
| Fc1ccccc1Nc1ccc2nnc(-c3ccncc3)n2n1 | 104% |
| CC(C)(C)[Si](C)(C)OC1[C@@H](O[Si](C)(C)C(C)(C)C)[C@@H](CNC(=O)NC(=O)C(F)(F)F)O[C@H]1n1cnc2c(NC(=O)Nc3ccccc3)ncnc21 (some centres undefined) | 71.6% |
| Cc1ccc(N=c2nc3sc4c(C)ccc(C)c4n3c(N)c2C#N)cc1 | 102% |
| COCCOC1=C(Cl)C(=O)c2ccccc2C1=O | 40.1% |
| CCOC(=O)C1=C(C)N2C(=NC3=C(CCCC/C3=C\c3ccccc3)C2c2ccccc2)S1 (centres undefined) | 95.9% |
| CCN1CCN(C(=S)SCC(=O)Nc2nc3ccc(OC)cc3s2)CC1 | 112% |
| Oc1ccccc1/C=N/Nc1nc2ccccc2s1 | 56.6% |
| CC(=O)Nc1ccccc1-c1n[nH]c(=O)[nH]c1=O | 92% |
| Oc1ccc2ccccc2c1C1NN=C(c2ccccc2)S1 (centres undefined) | -8.91% (active) |
| O=c1c2c(=NCCN3CCCC3)cc3c(=O)n(CCCN4CCOCC4)c(=O)c4ccc(c(O)n1CCCN1CCOCC1)c2c4-3 | -73.4% (active) |
| COc1ccccc1-n1c(SCc2cc(OC)c(OC)c(OC)c2)nc2ccc(Cl)cc2c1=O | 15.9% |
| Nc1c(Br)cc(Br)cc1-c1n[nH]c(=O)[nH]c1=O | 101% |
| O=C1C(OCCOc2ccccc2)=C(OCCOc2ccccc2)C(=O)c2ccccc21 | 51.4% |
| O=c1nc(NO)[nH]c(=O)n1Cc1ccccc1 | 106% |
| COc1ccc(-c2nc3sc(C)nn3c2-c2nc3cc(C)c(C)cc3[nH]2)cc1 | 103% |
